# Assay outcomes (PubChem)
# TDP1 block – inhibitors of human tyrosyl-DNA phosphodiesterase TDP1; Q9NUW8; recombinant TDP1, AlphaScreen DNA substrate cleavage; Potency, µM (doses to about 130 µM), for the others: top-dose activity change, negative = inhibition, actives largely listed as inhibitors; 350,000 compounds, 0.28% hits; AID 485290; further: potency means the concentration at half of the fitted maximal effect; nearly all actives have a fitted effect of over 40% in size
# Target sequence (Q9NUW8 whole entry, looked up): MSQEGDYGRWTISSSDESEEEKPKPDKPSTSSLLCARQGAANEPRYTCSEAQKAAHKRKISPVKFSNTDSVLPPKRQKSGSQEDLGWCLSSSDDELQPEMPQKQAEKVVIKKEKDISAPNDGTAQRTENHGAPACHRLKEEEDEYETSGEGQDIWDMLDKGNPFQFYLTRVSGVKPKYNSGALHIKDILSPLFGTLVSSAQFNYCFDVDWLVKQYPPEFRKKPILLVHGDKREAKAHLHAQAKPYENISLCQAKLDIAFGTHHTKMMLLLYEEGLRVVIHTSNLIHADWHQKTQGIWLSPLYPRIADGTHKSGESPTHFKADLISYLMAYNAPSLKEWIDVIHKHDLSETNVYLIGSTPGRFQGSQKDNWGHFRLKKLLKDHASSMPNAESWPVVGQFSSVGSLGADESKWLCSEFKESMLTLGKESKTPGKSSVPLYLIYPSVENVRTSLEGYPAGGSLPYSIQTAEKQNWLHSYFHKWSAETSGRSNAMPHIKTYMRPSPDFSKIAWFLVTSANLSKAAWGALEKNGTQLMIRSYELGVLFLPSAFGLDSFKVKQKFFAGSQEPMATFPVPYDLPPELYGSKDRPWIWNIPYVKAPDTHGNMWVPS
#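 Tdp1 1 nM final; 15 min RT w/ cpd; substrate 15 nM, 5 min; beads 10 ug/ml, 10 min; AlphaScreen read. Neg ctrl: no enzyme.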
# CtBP-E1A inh – blocks the CtBP interaction with E1A; 340,000 compounds, 0.49% hits; activity change, % (concentration not given with the values); AID 651724; AlphaScreen GST-E1A/His-CtBP binding, 1536-well; hits give low values; in the data active means activity change below about -65%; inconclusive means mostly about -30% to -63%
#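 Steps: dispense buffer (Tris pH 8.0, NaCl 300 mM, TCEP 1 mM, BSA, Tween 20); add 5X protein mix (GST-E1A, His-CtBP, 125 nM each); pin 23 nL compound; 2 h at 37 °C, dark; add 5X beads (50 ug/mL); 1 h; read.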
# DT40 TDP1 CPT – growth inhibition of DT40 Tdp1-/-;hTDP1 cells with camptothecin (screen for TDP1 inhibitors). chicken DT40 Tdp1-/-;hTDP1 cells + 20 nM CPT, ATP luminescence, 48 h. Potency, µM (top dose mostly 46.2 µM), for inactives: at the highest dose activity change, negative = growth inhibition, usual class: inhibitors. 420,000 compounds, 12% hits; further: potency means the concentration at half of the fitted maximal effect; nearly all actives have a fitted effect of over 55% in size
#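 Chicken DT40 Tdp1-/- cells complemented with human TDP1, 400 cells/well, exposed to compounds plus 20 nM camptothecin for at least 48 h at 37 C; viability read as ATP content by CellTiter-Glo luminescence.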
# IL1B secr inh – inhibitors of inflammasome signaling (IL-1 beta secretion). activity change, % at 57.5 µM. THP-1 LPS/ATP IL-1B secretion, AlphaLISA, 16 h; hits give low values. 360,000 compounds, 4.7% hits; in the data active means activity change below about -50%; inconclusive means mostly about -30% to -49%
#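 THP-1 cells pretreated 1 hr with compounds (up to 57.5 uM final), then stimulated with LPS (250 ng/mL final) plus ATP (1.25 mM final); secreted IL-1B measured by AlphaLISA after 16 hr, decreased signal indicating inhibition.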
# DT40 TDP1 no CPT – qHTS for Inhibitors of human tyrosyl-DNA phosphodiesterase 1 (TDP1): qHTS in cells in absence of CPT; DT40 Tdp1-/- hTDP1 cells, no CPT, ATP luminescence, 48 h; Potency, µM (top dose mostly 46.2 µM), for inactives: at the highest dose activity change, negative = growth inhibition, most hits filed as inhibitors; 420,000 compounds, 15% hits; further: potency means the concentration at half of the fitted maximal effect; nearly all actives have a fitted effect of over 55% in size
#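 Growth of hTDP1-complemented DT40 Tdp1-knockout cells is measured by ATP luminescence after at least 48 hr compound exposure at 37 °C, with DMSO substituting for the 20 nM CPT used in the parallel screen.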
# Six1-Eya2 blk – Six1/Eya2 interaction inhibition | activity change, % (test concentration not listed) | Q15475+O00167 | 360,000 compounds, 0.56% hits | AlphaScreen GST-Six1/His-Eya2 binding, biochemical; hits give low values | AID 651725; in the data active means activity change below about -65%; inconclusive means mostly about -30% to -63%
#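 Six1/Eya2 binding was read as AlphaScreen signal after compounds were pinned into GST-Six1 plus His-tagged Eya2 (5X stock 250/500 nM) in pH 8.0 Tris/NaCl/TCEP buffer, beads added, then incubated 1 h, 37 C, dark.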
# An asterisk follows results filed as active; i = inactive; ? = inconclusive; . = not tested or not shown; [ ] = remark or other dose. Shown are actives, neighbours in structure and some others; about 18% of the full set was active somewhere. Unless noted, the call rests on the fitted dose curve; in most records, active means well fitted curve in the direction sought with a large enough effect; inconclusive means small, poorly fitted or top-dose-only effect, or another doubt; inactive means no such curve, though single readings can be large; an effect the other way counts as inactive or inconclusive. On the % scale 0 is the no-effect control and ±100 the full control effect.
SMILES,TDP1 block,CtBP-E1A inh,DT40 TDP1 CPT,IL1B secr inh,DT40 TDP1 no CPT,Six1-Eya2 blk
O=C(CSc1n[nH]c(-c2ccccn2)n1)Nc1ccccc1F,.,1,4.1µM*,54,2.9µM*,-92*
CCN(C(=O)C1CCCN(c2ncnc3c2nc2n3CCCCC2)C1)c1cccc(Cl)c1 (stereo not drawn),4%,.,21µM*,-2,10µM*,-7
O=C(NCCc1ccc(Cl)cc1)c1ccc2c(c1)N(Cc1ccccc1F)C(=O)c1ccccc1S2(=O)=O,7%,.,?,.,?,.
CSc1nc2nc(-c3ccc(F)cc3)c(CCN3CCN(C)CC3)cn2n1,3%,-4,-5%,-3,15%,5
C=C[C@@H]1c2cc(C)ccc2N(S(=O)(=O)c2ccc(C)cc2)[C@H](c2ccc(OC(C)=O)cc2)C1(C#N)C#N,1%,.,4.6µM*,13,5.8µM*,-7
CCN(CC(=O)Nc1c(F)cccc1F)C(=O)CCCOc1ccc(OC)cc1,6%,-4,-4%,2,-27%,-6
CCOC(=O)N1CCC(NC(=O)c2oc3c(C)c(C)ccc3c2C)CC1,.,-5,21µM*,-15,?,-10
Cc1c(C)n(Cc2ccccc2)c2ccc(C(=O)NCCN3CCOCC3)cc12,11%,-13,?,7,-29%,-13
Cn1c(=O)c(-c2ccc(F)cc2)nc2cnc(N3CCOCC3)nc21,.,.,0%,.,4%,.
CC1CCN(C(=O)CN2C(=O)NC(C)(c3ccc4ccccc4c3)C2=O)CC1 (stereo not drawn),0%,-2,18µM*,4,16µM*,-6
CC(=O)Nc1ccccc1-c1nc2ccccc2n(CC(=O)c2ccc(C)c(C)c2)c1=O,3%,.,21µM*,.,?,.
CN1CCN(c2ccc(S(=O)(=O)N3CCCCC3)cc2NC(=O)COc2ccc([N+](=O)[O-])cc2)CC1,.,0,-1%,-15,-29%,0
COc1ccc(/C=N/NC(=O)c2nc(Cl)c(Cl)c(N)c2Cl)cc1COc1ccccc1F,-4%,4,23µM*,41,?,-4
CCCCNC(=O)[C@H]1N2C(=O)c3c(ccc(OC)c3OC)C2SC1(C)C (stereo partly drawn),.,.,-11%,-12,-24%,0
COc1ccccc1NC(=O)c1c(NCc2sccc2C)sc2c1CCCCC2,9%,.,?,.,?,.
Cc1ccc(NC(=O)c2cc(NC(=O)c3ccco3)ccc2N2CCOCC2)cc1,1%,-12,?,-26,16µM*,-1
C=CCn1c(C)cc(-c2csc(NC(=O)C3CCN(c4ncnc5sc(C)c(C)c45)CC3)n2)c1C,.,-19,?,0,21µM*,-2
CN1CCN(C(=O)c2cc3c(c(-c4cccc(C#CC(C)(C)O)c4)n2)[C@H](CCO)N(S(=O)C(C)(C)C)C3)CC1 (stereo partly drawn),.,8,2%,-11,6%,6
COc1ccc2c(=O)c3c(=O)n(Cc4ccco4)c(C(C)C)nc3oc2c1,-5%,-8,3%,-7,-23%,-4
Cc1oc(-c2ccc(Cl)cc2)nc1CS(=O)CC(=O)NCCCN1CC(C)CC(C)C1 (stereo not drawn),1%,0,?,-70*,?,0
Cc1sc2ncnc(N3CCC(C(=O)N(CC(C)C)c4nc5ccccc5s4)CC3)c2c1C,-4%[0.505 µM],9,21µM*,12,15µM*,1
O=C(COc1ccc(F)cc1)Nc1ccc2nc(SCC(=O)N3CCc4ccccc43)sc2c1,-5%,.,2.6µM*,.,2.6µM*,.
Cc1ccc(Cl)cc1N1CCN(C(=O)c2cccn2-c2nnc(N3CCCCC3)s2)CC1,-3%,.,18µM*,.,13µM*,.
O=C(C1CCCN(S(=O)(=O)c2cccc3nsnc23)C1)N1CCc2ccccc21 (stereo not drawn),6%,-14,?,0,23µM*,-16
Cc1ccccc1N1CCN(CCN2C(=O)CC(=C3c4ccccc4-c4ccccc43)C2=O)CC1,.,-7,-29%,0,-28%,-6
SMILES,TDP1 block,CtBP-E1A inh,DT40 TDP1 CPT,IL1B secr inh,DT40 TDP1 no CPT,Six1-Eya2 blk
CCOC(=O)c1cc2c(=O)n3ccccc3nc2n(CCCOC)c1=NC(=O)c1cc2ccccc2o1,9%,.,23µM*,.,18µM*,.
CCOc1cccc(NCc2cc3c(C(C)(C)C)nn(-c4ccccc4)c3[nH]c2=O)c1,9%,-22,-22%,-14,-29%,?
Nc1ncc(Br)cc1S(=O)(=O)Nc1ccccc1F,4%,-1,0%,23,-3%,7
CCOC(=O)c1cc([N+](=O)[O-])c([N+](=O)[O-])cc1NC(C)=O,8%,-28,?,-81*,0.92µM*,-27
CCCNC(=O)c1ccc2c(c1)C1C3CCC(C3)C1C(c1ccccc1)N2 (stereo not drawn),9%,-13,21µM*,?,?,-10
Nc1ccccc1Sc1ccc(C(=O)c2ccccc2C(=O)O)cc1[N+](=O)[O-],0%,-3,1%,9,-3%,-1
COC(=O)Cn1c(CN2CCC(Cc3ccccc3)CC2)nc2c1c(=O)n(C)c(=O)n2C,-6%,1,-24%,-6,-23%,2
Cc1cc(Cl)c(S(=O)(=O)N2CCN(c3ccccn3)CC2)cc1OCC(N)=O,0%,5,11%,27,-2%,0
O=C(NCCc1ccco1)C(=O)NCC1CCCN1S(=O)(=O)c1ccccc1 (stereo not drawn),2%,-17,12µM*,-5,4.1µM*,-3
CC1(NC(=O)Cc2csc(-c3cccc(Cl)c3)n2)CCS(=O)(=O)C1 (stereo not drawn),-1%,.,-24%,1,?,-1
O=C(c1cccc(Cl)c1)N1CCC(=O)N(C(CO)Cc2ccccc2)CC1 (stereo not drawn),.,7,-21%,13,-10%,0
CC1NC(=O)NC1CCCCCC(=O)NCCc1ccccc1 (stereo not drawn),13%,10,-7%,-96*,-9%,4
N#Cc1ccccc1NCC(=O)N1CCN(S(=O)(=O)c2ccccc2)CC1,1%,-1,-27%,-15,-14%,-1
OC(CN1CCN(c2ccccc2)CC1)Cn1c2ccccc2c2ccccc21 (stereo not drawn),0%,-4,18µM*,-6,13µM*,-10
Cc1c(Cl)cccc1NC(=O)CNC(=O)Cc1n[nH]c(=O)c2ccccc12,-2%,-1,?,26,-18%,2
CS(=O)(=O)N(CC(=O)N1CCN(c2ccccc2)CC1)c1ccccc1Cl,.,6,-4%,0,-10%,4
